Measured values from PubChem BioAssay AID1159580 (chemical genetic matrix, 2015).
Where “and” joins values, the source holds several entries; their conditions need not be identical. Identical values can stand only once. In all, about 5,500 compounds went through this assay and about 2,000 (36%) were called active. Roughly 18% stayed inconclusive and do not appear here. No stated cut-off is given here; in the data, active means normalized growth mostly below about 0.91 (no sharp cut-off); inconclusive means no clear call, values can overlap the other calls; inactive means mostly above about 0.92. The list shows a part of the results.

Test: chemical genetic growth profiling, strain panel (AID 1159580);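 further: tested at 20 µM; growth read once vehicle control cultures reached saturation at 30 °C; 1 = growth at the plate median or of vehicle wells; lower values mean less growth of the strain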
Details: growth OD

Measured: normalized growth

O=c1[nH]oc2c1CCNC2
inactive: S. cerevisiae deletion strains, locus YKL009W, strain mrt4, hits give low values 0.992 | S. cerevisiae deletion strains, locus YKL068W, hits give low values 0.982 | S. cerevisiae deletion strains, locus YKL085W, strain MDH1 (second series), hits give low values 1.03 | S. cerevisiae deletion strains, locus YKL085W, strain MDH1, hits give low values 1.03 | S. cerevisiae deletion strains, locus YKL160W, strain elf1, hits give low values 0.99 | S. cerevisiae deletion strains, locus YKL190W, strain CNB1, hits give low values 1.01 | S. cerevisiae deletion strains, locus YKR001C, strain vps1, hits give low values 0.977 | S. cerevisiae deletion strains, locus YKR026C, strain gcn3, hits give low values 1 | S. cerevisiae deletion strains, locus YKR091W, strain srl3, hits give low values 1 | S. cerevisiae deletion strains, locus YLL001W, strain dnm1, hits give low values 0.973 | S. cerevisiae deletion strains, locus YLL026W, hits give low values 0.989 | S. cerevisiae deletion strains, locus YLL041C, strain sdh2, hits give low values 1.01 | S. cerevisiae deletion strains, locus YLR027C, strain aat2, hits give low values 0.99 | S. cerevisiae deletion strains, locus YLR039C, strain RIC1, hits give low values 1.01 | S. cerevisiae deletion strains, locus YLR058C, strain SHM2, hits give low values 0.999 | S. cerevisiae deletion strains, locus YLR102C, strain apc9, hits give low values 0.982 | S. cerevisiae deletion strains, locus YLR113W, strain HOG1, hits give low values 0.974 | S. cerevisiae deletion strains, locus YLR221C, strain rsa3, hits give low values 0.999 | S. cerevisiae deletion strains, locus YLR258W, strain gsy2, hits give low values 1 | S. cerevisiae deletion strains, locus YLR262C, strain YPT6 (second series), hits give low values 1 | S. cerevisiae deletion strains, locus YLR262C, strain YPT6, hits give low values 0.993 | S. cerevisiae deletion strains, locus YLR268W, strain sec22, hits give low values 1.01 | S. cerevisiae deletion strains, locus YLR320W, strain mms22, hits give low values 1.01 | S. cerevisiae deletion strains, locus YLR330W, strain CHS5, hits give low values 0.986 | S. cerevisiae deletion strains, locus YLR342W, strain FKS1 (second series), hits give low values 0.989 | S. cerevisiae deletion strains, locus YLR342W, strain FKS1, hits give low values 0.975 | S. cerevisiae deletion strains, locus YLR357W, strain rsc2, hits give low values 0.957 | S. cerevisiae deletion strains, locus YLR370C, strain arc18, hits give low values 1 | S. cerevisiae deletion strains, locus YLR371W, strain rom2, hits give low values 0.975 | S. cerevisiae deletion strains, locus YLR384C, strain iki3, hits give low values 0.999 | S. cerevisiae deletion strains, locus YLR418C, strain cdc73, hits give low values 1.05 | S. cerevisiae deletion strains, locus YML016C, strain PPZ1, hits give low values 1.01 | S. cerevisiae deletion strains, locus YML032C, strain rad52, hits give low values 0.954 | S. cerevisiae deletion strains, locus YML120C, strain ndi1, hits give low values 0.993 | S. cerevisiae deletion strains, locus YML124C, strain tub3, hits give low values 0.987 | S. cerevisiae deletion strains, locus YMR058W, strain fet3, hits give low values 1.01 | S. cerevisiae deletion strains, locus YMR078C, strain ctf18, hits give low values 0.97 | S. cerevisiae deletion strains, locus YMR125W, strain sto1, hits give low values 0.989 | S. cerevisiae deletion strains, locus YMR129W, hits give low values 0.996 | S. cerevisiae deletion strains, locus YMR205C, strain PFK2, hits give low values 0.992 | S. cerevisiae deletion strains, locus YMR223W, strain ubp8, hits give low values 0.967 | S. cerevisiae deletion strains, locus YMR231W, strain pep5, hits give low values 0.995 | S. cerevisiae deletion strains, locus YMR263W, strain SAP30, hits give low values 1.02 | S. cerevisiae deletion strains, locus YMR307W, strain GAS1, hits give low values 1.06 and 0.998 | S. cerevisiae deletion strains, locus YNL067W, strain RPL9B, hits give low values 1.03 | S. cerevisiae deletion strains, locus YNL071W, strain lat1, hits give low values 1.01 | S. cerevisiae deletion strains, locus YNL128W, strain TEP1, hits give low values 1.03 | S. cerevisiae deletion strains, locus YNL153C, strain GIM3, hits give low values 1.03 | S. cerevisiae deletion strains, locus YNL175C, strain NOP13, hits give low values 1.02 | S. cerevisiae deletion strains, locus YNL183C, strain NPR1, hits give low values 0.924 | S. cerevisiae deletion strains, locus YNL197C, strain WHI3, hits give low values 1.05 | S. cerevisiae deletion strains, locus YNL209W, strain ssb2, hits give low values 0.999 | S. cerevisiae deletion strains, locus YNL224C, strain SQS1, hits give low values 1.02 | S. cerevisiae deletion strains, locus YNL233W, strain BNI4, hits give low values 1.04 | S. cerevisiae deletion strains, locus YNL248C, strain rpa49, hits give low values 1.01 | S. cerevisiae deletion strains, locus YNL250W, strain rad50, hits give low values 0.966 | S. cerevisiae deletion strains, locus YNL271C, strain bni1, hits give low values 0.989 | S. cerevisiae deletion strains, locus YNL298W, strain CLA4, hits give low values 0.962 | S. cerevisiae deletion strains, locus YNL307C, strain MCK1, hits give low values 0.988 | S. cerevisiae deletion strains, locus YNL322C, strain KRE1 (second series), hits give low values 0.995 | S. cerevisiae deletion strains, locus YNL322C, strain KRE1, hits give low values 0.999 | S. cerevisiae deletion strains, locus YNR049C, strain mso1, hits give low values 1 | S. cerevisiae deletion strains, locus YNR052C, strain pop2, hits give low values 0.955 | S. cerevisiae deletion strains, locus YOL006C, strain TOP1, hits give low values 1.09 | S. cerevisiae deletion strains, locus YOL012C, strain htz1 1.13 | S. cerevisiae deletion strains, locus YOL147C, strain pex11, hits give low values 0.979 | S. cerevisiae deletion strains, locus YOR001W, strain rrp6, hits give low values 0.991 | S. cerevisiae deletion strains, locus YOR061W, strain CKA2, hits give low values 1 | S. cerevisiae deletion strains, locus YOR069W, strain VPS5, hits give low values 0.993 | S. cerevisiae deletion strains, locus YOR070C, strain gyp1, hits give low values 0.999 | S. cerevisiae deletion strains, locus YOR080W, strain dia2, hits give low values 0.998 | S. cerevisiae deletion strains, locus YOR083W, strain WHI5 (second series), hits give low values 1 | S. cerevisiae deletion strains, locus YOR083W, strain WHI5, hits give low values 0.976 | S. cerevisiae deletion strains, locus YOR106W, strain vam3, hits give low values 1 | S. cerevisiae deletion strains, locus YOR136W, strain idh2, hits give low values 0.975 | S. cerevisiae deletion strains, locus YOR144C, strain elg1, hits give low values 0.989 | S. cerevisiae deletion strains, locus YOR184W, strain ser1, hits give low values 0.955 | S. cerevisiae deletion strains, locus YOR231W, strain MKK1, hits give low values 1.01 | S. cerevisiae deletion strains, locus YOR265W, strain rbl2, hits give low values 0.994 | S. cerevisiae deletion strains, locus YOR270C, strain vph1, hits give low values 1.04 | S. cerevisiae deletion strains, locus YOR290C, strain snf2, hits give low values 0.995 | S. cerevisiae deletion strains, locus YOR316C, strain cot1, hits give low values 0.995 | S. cerevisiae deletion strains, locus YPL051W, strain arl3, hits give low values 0.996 | S. cerevisiae deletion strains, locus YPL055C, strain LGE1, hits give low values 1.07 and 1.01 | S. cerevisiae deletion strains, locus YPL078C, strain atp4, hits give low values 0.992 | S. cerevisiae deletion strains, locus YPL106C, strain sse1, hits give low values 0.985 | S. cerevisiae deletion strains, locus YPL240C, strain hsp82, hits give low values 1.01 | S. cerevisiae deletion strains, locus YPL241C, strain CIN2, hits give low values 0.996 | S. cerevisiae deletion strains, locus YPL256C, strain CLN2, hits give low values 1.01 | S. cerevisiae deletion strains, locus YPR119W, strain clb2, hits give low values 0.985 | S. cerevisiae deletion strains, locus YPR141C, strain kar3, hits give low values 0.972 | S. cerevisiae deletion strains, locus YPR163C, strain tif3, hits give low values 0.968 | S. cerevisiae deletion strains, locus YPR167C, strain met16, hits give low values 0.993 | S. cerevisiae deletion strains, strain wtn01, hits give low values 1.01 | S. cerevisiae strains, strain wild type, hits give low values 0.998
